Holding throughout (assay): DAPPL (digital affinity profiling via proximity ligation, sequencing); 10 mM Tris-HCl pH 7.5, 50 mM NaCl, 1 mM DTT, 4% glycerol, room temperature, 30 min; GST-TFs on glutathione beads, 16-mer random dsDNA library, 0.1% formaldehyde crosslink after washing; high values mean tight binding
Conditions in all cases: protein: recombinant; tags: N-terminal GST; dsDNA, one strand shown

The target of one test is T1, FLI1 (Homo sapiens, UniProt Q01543 1-452).
T1 sequence: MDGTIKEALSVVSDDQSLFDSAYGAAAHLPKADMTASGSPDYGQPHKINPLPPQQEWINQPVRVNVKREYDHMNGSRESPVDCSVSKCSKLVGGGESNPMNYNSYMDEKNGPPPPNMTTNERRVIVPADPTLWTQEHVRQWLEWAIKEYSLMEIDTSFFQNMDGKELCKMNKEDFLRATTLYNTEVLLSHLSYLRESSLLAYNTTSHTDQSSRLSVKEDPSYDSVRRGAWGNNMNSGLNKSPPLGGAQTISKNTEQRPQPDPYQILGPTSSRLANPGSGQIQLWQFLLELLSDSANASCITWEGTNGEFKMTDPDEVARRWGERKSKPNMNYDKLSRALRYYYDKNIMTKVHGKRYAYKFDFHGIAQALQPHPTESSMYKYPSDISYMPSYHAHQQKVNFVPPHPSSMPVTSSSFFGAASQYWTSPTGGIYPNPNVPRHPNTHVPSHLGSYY
The method, boiled down: (§1)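 GST fusions of human transcription factors were expressed in yeast and captured with glutathione beads. Once given DNA barcodes and pooled alongside a tag-only sample, they were incubated for 30 min at room temperature with 200 nmole of a random double-stranded 16-mer DNA library in Tris/NaCl/DTT/glycerol buffer, then washed, crosslinked (0.1% formaldehyde), proximity-ligated, PCR-amplified and sequenced on an Illumina NextSeq500. The binding signal of each hexamer is its read frequency for a factor divided by its frequency for the tag-only sample.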

The next test has as its target T2, ELK1 (Homo sapiens, UniProt P19419 1-428).
T2 sequence: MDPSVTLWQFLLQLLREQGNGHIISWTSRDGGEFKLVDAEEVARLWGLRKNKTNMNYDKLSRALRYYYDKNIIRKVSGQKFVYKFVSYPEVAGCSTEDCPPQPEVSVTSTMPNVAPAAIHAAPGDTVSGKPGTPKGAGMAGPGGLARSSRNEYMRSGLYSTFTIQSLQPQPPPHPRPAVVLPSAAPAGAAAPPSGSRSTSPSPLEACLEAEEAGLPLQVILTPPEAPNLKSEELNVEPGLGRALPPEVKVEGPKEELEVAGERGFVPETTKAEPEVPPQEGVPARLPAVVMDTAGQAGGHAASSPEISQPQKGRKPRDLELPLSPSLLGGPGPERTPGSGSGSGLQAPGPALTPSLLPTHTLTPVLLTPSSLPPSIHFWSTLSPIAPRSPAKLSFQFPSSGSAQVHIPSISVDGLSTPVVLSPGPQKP
The method, boiled down: as §1

The next test deals with T3, GABPA (Homo sapiens, UniProt Q06546 1-454).
T3 sequence: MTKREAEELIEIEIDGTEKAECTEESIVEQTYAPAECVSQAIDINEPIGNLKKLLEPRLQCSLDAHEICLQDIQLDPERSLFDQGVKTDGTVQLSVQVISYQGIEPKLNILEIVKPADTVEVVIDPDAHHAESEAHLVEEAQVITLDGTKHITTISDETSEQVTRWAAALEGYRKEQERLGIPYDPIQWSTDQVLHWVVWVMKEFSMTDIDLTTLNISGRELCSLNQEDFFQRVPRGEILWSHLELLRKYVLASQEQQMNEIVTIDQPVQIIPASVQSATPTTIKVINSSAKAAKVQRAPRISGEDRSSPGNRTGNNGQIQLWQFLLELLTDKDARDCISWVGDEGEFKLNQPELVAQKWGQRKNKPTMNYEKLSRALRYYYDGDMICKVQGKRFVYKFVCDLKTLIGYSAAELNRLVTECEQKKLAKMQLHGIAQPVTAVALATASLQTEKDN
In outline: as §1

Another test addresses T4, ERG (Homo sapiens, UniProt P11308 1-479).
T4 sequence: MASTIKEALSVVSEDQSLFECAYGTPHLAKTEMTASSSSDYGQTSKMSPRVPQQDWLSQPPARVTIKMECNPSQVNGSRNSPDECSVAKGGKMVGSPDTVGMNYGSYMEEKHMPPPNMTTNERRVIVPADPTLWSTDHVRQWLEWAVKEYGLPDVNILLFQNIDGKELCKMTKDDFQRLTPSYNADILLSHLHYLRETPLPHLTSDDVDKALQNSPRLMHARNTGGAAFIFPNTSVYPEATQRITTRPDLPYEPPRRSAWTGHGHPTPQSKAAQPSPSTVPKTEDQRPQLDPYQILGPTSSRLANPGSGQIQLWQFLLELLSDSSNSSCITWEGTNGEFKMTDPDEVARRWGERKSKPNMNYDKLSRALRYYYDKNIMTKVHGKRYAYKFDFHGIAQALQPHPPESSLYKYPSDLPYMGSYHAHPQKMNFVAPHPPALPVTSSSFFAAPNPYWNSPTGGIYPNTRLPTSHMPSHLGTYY
The method, boiled down: as §1

The next test concerns the target ELF1 (Homo sapiens, UniProt P32519 1-619). In outline: as §1
The next test has as its target T5, EHF (Homo sapiens, UniProt Q9NZC4 1-300).
T5 sequence: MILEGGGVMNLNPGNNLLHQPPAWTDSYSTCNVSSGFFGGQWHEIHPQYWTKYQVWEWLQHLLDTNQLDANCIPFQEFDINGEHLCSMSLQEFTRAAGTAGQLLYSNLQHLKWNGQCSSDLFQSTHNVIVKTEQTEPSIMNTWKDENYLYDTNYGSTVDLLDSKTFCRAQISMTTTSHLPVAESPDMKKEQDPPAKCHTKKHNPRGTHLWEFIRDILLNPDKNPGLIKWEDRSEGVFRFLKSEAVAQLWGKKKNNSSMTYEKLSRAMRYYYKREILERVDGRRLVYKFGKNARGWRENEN
The method, boiled down: as §1

The next test deals with SPI1 (Homo sapiens, UniProt P17947 1-270). In outline: as §1
In a further test the target is SPIB (Homo sapiens, UniProt Q01892 1-262). In outline:
as §1

A further test deals with T6, ELK3 (Homo sapiens, UniProt P41970 1-407).
T6 sequence: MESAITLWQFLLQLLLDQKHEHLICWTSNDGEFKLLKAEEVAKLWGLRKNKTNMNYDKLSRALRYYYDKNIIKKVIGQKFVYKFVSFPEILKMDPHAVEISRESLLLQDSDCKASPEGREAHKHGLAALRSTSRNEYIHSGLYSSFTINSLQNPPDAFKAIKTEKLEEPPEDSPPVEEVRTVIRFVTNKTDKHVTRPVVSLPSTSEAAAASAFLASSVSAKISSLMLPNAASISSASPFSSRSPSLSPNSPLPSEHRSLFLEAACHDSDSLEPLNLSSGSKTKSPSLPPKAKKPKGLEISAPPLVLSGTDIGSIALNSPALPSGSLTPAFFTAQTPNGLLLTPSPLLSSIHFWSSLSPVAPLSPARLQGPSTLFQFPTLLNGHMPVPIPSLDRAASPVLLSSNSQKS
In outline: as §1

The next test deals with T7, FEV (Homo sapiens, UniProt Q99581 1-238).
T7 sequence: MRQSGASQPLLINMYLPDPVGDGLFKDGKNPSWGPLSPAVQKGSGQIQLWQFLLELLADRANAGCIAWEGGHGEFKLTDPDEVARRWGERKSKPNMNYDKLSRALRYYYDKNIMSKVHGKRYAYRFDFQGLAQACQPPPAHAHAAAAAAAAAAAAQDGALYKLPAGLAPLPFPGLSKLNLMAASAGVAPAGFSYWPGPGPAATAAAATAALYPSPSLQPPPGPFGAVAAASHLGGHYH
In outline: as §1

In a further test the target is ETV5 (Homo sapiens, UniProt P41161 1-510). The method, boiled down:
as §1

The target of another test is T8, SPIC (Homo sapiens, UniProt Q8N5J4 1-248).
T8 sequence: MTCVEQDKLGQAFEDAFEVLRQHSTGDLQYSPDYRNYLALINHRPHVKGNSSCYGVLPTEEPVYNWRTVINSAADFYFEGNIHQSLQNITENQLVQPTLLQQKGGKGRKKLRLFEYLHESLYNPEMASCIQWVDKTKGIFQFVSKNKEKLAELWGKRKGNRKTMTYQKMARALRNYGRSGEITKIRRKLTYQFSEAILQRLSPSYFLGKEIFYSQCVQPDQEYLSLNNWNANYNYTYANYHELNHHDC
The method, boiled down:
as §1

Another test concerns the target ELF4 (Homo sapiens, UniProt Q99607 1-663). The method, boiled down:
as §1

A further test concerns the target T9, ELK4 (Homo sapiens, UniProt P28324-2 1-405).
T9 sequence: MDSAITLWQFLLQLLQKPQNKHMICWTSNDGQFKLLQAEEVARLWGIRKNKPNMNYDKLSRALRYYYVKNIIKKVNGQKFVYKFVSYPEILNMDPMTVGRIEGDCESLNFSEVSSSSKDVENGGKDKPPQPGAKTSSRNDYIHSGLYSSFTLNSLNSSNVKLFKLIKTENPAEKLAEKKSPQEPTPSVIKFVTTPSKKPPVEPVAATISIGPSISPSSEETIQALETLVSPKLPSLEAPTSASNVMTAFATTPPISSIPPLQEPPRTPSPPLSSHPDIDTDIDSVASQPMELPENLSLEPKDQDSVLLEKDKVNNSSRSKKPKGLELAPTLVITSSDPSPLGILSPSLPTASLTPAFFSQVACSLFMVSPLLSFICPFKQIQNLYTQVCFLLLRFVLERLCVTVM
In outline:
as §1

A further test has as its target T10, ETV2 (Homo sapiens, UniProt O00321 1-342).
T10 sequence: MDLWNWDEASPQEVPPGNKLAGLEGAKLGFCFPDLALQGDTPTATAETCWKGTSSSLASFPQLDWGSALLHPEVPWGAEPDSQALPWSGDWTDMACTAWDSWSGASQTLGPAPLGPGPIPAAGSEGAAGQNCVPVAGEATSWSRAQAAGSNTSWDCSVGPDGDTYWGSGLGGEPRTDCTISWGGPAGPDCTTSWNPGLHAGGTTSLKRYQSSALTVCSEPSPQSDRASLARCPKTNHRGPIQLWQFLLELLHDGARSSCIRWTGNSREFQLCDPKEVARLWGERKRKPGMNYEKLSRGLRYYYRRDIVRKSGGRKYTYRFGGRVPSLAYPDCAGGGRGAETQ
In outline: as §1

A further test addresses T11, ELF3 (Homo sapiens, UniProt P78545 1-371).
T11 sequence: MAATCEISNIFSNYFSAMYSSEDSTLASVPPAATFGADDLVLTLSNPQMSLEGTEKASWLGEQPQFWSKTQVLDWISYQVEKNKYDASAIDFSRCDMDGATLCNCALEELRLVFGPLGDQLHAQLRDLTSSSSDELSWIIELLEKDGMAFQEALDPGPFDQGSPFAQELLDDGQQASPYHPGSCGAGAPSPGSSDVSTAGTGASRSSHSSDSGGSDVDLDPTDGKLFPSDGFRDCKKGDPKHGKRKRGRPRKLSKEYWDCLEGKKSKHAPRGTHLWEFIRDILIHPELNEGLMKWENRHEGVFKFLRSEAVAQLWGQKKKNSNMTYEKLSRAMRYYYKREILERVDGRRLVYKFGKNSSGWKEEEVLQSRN
The method, boiled down:
as §1

For another test, the target named is ETV1 (Homo sapiens, UniProt P50549 1-477). In outline:
as §1

SPIB, sequence (Q01892 whole entry): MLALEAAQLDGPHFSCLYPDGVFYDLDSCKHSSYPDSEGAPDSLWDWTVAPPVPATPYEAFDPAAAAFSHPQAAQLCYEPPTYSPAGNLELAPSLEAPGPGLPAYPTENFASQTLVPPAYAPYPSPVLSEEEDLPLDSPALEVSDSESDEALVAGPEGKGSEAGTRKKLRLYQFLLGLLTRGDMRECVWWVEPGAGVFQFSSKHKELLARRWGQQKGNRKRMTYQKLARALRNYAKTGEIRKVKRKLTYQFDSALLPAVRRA
ETV5, sequence (P41161 whole entry): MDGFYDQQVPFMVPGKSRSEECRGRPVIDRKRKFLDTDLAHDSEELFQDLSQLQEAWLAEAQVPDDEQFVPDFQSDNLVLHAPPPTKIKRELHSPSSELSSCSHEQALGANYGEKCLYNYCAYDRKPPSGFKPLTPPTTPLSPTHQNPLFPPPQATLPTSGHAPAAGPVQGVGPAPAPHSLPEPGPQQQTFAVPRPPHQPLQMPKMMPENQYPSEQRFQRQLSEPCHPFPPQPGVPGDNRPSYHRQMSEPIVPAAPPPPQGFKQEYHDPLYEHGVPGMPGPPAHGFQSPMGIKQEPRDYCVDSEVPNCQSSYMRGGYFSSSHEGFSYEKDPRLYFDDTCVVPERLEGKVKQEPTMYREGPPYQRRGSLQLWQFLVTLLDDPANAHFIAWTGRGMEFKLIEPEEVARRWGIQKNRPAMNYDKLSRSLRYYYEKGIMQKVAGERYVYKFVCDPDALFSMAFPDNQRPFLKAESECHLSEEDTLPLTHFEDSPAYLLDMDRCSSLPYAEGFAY
ETV1, sequence (P50549 whole entry): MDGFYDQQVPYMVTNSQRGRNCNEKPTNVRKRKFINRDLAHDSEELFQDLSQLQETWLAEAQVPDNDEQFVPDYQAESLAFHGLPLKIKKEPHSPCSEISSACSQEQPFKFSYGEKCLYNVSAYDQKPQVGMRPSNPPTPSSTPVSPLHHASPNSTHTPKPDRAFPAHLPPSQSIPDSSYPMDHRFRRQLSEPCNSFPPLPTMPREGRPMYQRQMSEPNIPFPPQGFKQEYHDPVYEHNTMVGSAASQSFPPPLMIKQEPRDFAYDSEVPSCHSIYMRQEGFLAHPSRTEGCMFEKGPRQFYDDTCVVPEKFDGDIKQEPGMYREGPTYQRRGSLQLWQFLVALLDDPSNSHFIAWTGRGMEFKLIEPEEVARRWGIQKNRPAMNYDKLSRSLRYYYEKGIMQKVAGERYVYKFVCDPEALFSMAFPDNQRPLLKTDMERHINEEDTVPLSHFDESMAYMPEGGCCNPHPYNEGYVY
ELF4, sequence (Q99607 whole entry): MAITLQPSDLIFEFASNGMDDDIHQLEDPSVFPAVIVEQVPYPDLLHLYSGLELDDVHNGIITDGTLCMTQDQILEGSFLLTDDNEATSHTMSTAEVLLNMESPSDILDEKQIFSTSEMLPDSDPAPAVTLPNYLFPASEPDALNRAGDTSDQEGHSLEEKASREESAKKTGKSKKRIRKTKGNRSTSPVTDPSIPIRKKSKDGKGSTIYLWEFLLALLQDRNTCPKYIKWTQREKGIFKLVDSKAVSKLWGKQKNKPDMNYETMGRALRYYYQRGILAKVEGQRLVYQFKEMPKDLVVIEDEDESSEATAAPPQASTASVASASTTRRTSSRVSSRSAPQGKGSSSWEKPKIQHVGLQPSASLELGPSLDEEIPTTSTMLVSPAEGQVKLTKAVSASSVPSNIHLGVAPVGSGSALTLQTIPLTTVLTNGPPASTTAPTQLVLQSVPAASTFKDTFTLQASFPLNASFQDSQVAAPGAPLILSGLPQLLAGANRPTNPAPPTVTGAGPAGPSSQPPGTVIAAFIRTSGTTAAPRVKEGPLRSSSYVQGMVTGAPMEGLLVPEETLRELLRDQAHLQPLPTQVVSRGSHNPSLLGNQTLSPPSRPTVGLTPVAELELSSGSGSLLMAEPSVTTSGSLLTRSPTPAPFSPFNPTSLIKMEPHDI
ELF1, sequence (P32519 whole entry): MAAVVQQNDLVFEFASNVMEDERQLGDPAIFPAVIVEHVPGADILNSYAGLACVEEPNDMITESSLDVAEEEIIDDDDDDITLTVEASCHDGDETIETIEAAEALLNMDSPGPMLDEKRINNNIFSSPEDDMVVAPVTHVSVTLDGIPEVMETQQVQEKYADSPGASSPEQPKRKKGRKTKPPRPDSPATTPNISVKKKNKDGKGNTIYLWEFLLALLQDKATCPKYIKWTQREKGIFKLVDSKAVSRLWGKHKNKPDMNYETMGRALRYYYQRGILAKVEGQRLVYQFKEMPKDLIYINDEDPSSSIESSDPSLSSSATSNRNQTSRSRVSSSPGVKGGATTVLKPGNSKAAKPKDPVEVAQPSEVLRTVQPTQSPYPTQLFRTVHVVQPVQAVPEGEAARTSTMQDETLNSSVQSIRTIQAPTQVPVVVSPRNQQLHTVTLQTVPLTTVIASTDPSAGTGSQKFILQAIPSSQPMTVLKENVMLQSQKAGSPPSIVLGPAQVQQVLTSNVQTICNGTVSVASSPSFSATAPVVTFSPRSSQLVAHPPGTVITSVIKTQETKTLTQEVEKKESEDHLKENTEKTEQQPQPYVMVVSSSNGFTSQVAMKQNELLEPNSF

For the sequence GAAGCG, the binding signal with FLI1 is 1.37 fold enrichment (6-mer frequency, TF over GST control); with ELK1 it was 1.24 fold enrichment (6-mer frequency, TF over GST control); in the test with GABPA, 1.27 fold enrichment (6-mer frequency, TF over GST control); with ERG it was 1.42 fold enrichment (6-mer frequency, TF over GST control); in the test with ELF1 it was 1.29 fold enrichment (6-mer frequency, TF over GST control); in the test with EHF it was 1.53 fold enrichment (6-mer frequency, TF over GST control). Moreover, the binding signal was 1.43 fold enrichment (6-mer frequency, TF over GST control) with SPI1; 1.28 fold enrichment (6-mer frequency, TF over GST control) in the test with SPIB; 1.49 fold enrichment (6-mer frequency, TF over GST control) with ELK3; 1.37 fold enrichment (6-mer frequency, TF over GST control) with FEV; 1.33 fold enrichment (6-mer frequency, TF over GST control) with ETV5; 1.27 fold enrichment (6-mer frequency, TF over GST control) in the test with SPIC. The binding signal is 1.2 fold enrichment (6-mer frequency, TF over GST control) with ELF4; 1.2 fold enrichment (6-mer frequency, TF over GST control) with ELK4; 1.19 fold enrichment (6-mer frequency, TF over GST control) with ETV2; 1.22 fold enrichment (6-mer frequency, TF over GST control) with ELF3; 1.38 fold enrichment (6-mer frequency, TF over GST control) in the test with ETV1.

For the sequence GCACGC, the binding signal is 1.03 fold enrichment (6-mer frequency, TF over GST control) with FLI1; 1.09 fold enrichment (6-mer frequency, TF over GST control) in the test with ELK1; 1.14 fold enrichment (6-mer frequency, TF over GST control) in the test with GABPA; 1.03 fold enrichment (6-mer frequency, TF over GST control) with ERG; 1.15 fold enrichment (6-mer frequency, TF over GST control) in the test with ELF1; 1.15 fold enrichment (6-mer frequency, TF over GST control) in the test with EHF. Moreover, the binding signal with SPI1 is 1.12 fold enrichment (6-mer frequency, TF over GST control); in the test with SPIB it was 1.19 fold enrichment (6-mer frequency, TF over GST control); in the test with ELK3, 1.09 fold enrichment (6-mer frequency, TF over GST control); with FEV, 1.08 fold enrichment (6-mer frequency, TF over GST control); with ETV5, 1.04 fold enrichment (6-mer frequency, TF over GST control); in the test with SPIC, 1.06 fold enrichment (6-mer frequency, TF over GST control). Moreover, the binding signal with ELF4 was 1.11 fold enrichment (6-mer frequency, TF over GST control); in the test with ELK4, 1.05 fold enrichment (6-mer frequency, TF over GST control); with ETV2 it was 1.18 fold enrichment (6-mer frequency, TF over GST control); with ELF3, 1.13 fold enrichment (6-mer frequency, TF over GST control); in the test with ETV1, 1.16 fold enrichment (6-mer frequency, TF over GST control).

Source of the values: paper PMC7862700, “An all-to-all approach to the identification of sequence-specific readers for epigenetic DNA modifications on cytosine”.
